Screening results from PubChem.
Shown are actives, neighbours in structure and some others; about 5.2% of the full set was active somewhere.
mIDH1 inhibitor = blocks human mutant IDH1 R132H enzyme. O75874. IDH1-R132H enzyme, NADPH consumption, diaphorase/resazurin fluorescence. Potency, µM (highest dose often 76.6 µM), inactives show at the top dose activity change, negative = inhibition, hits mostly inhibitors. 0.093% of 390,000 active. AID 602179; also: nearly all actives have a fitted effect of over 65% in size
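IDH1-R132H (0.5 ug/mL dispensed) in pH 7.5 Tris buffer was preincubated 30 min with compound, then given a substrate mix of 0.016 mM NADPH and 2 mM alpha-KG for 80 min at room temperature; remaining NADPH was read by diaphorase/resazurin fluorescence.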
PLK1 PBD inh = PLK1 (human) polo-box domain binding inhibition. P53350. Plk1 PBD binding of FITC phosphopeptide, fluorescence polarization. Potency, µM, for inactives: max response, negative = inhibition, most hits filed as inhibitors. 2.8% of 360,000 active. AID 720504; also: series mostly up to about 57 µM; nearly all actives have a fitted effect of over 65% in size
VDR inhibitor = inhibitors of human vitamin D receptor; P11473; VDR-SRC2-3 peptide fluorescence polarization, 2 h; Potency, µM, inactives show max response, negative = inhibition, actives largely listed as inhibitors; 0.93% of 400,000 active; AID 504847
Target sequence (P11473 whole entry, looked up): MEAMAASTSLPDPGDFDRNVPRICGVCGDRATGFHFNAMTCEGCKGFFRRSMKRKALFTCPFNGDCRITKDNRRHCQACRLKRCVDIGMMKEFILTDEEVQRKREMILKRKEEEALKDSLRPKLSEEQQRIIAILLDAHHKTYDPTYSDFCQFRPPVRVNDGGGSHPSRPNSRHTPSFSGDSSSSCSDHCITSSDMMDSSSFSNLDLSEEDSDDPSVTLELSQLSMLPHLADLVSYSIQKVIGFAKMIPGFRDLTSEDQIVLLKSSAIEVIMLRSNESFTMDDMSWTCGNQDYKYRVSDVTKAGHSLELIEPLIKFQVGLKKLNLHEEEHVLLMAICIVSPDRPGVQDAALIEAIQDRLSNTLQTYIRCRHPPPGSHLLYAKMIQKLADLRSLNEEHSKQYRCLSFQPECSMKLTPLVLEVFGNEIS
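Fluorescence polarization assay of small-molecule disruption of VDR binding to coregulator peptide SRC2-3. Compounds and controls pin-transferred, then read after 2 h incubation at ambient room temperature.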
TrxR1 substrate = rat thioredoxin reductase 1 substrate activity. purified TrxR1 substrate turnover, NADPH consumption readout. Potency, µM (doses to about 114 µM), without a hit: top-dose activity change, negative = substrate turnover. 0.01% of 390,000 active; also: nearly all actives have a fitted effect of over 50% in size
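Rat TrxR1, dispensed at 90 nM, was prereduced with 400 uM NADPH (final) for 5 min at ~22 deg C, then incubated with compound 15 min before 400 uM selenite. A first-read NADPH fluorescence drop versus no-compound background flagged substrates.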
Sfp inh = blocks B. subtilis Sfp PPTase activity. Q9F4F7. Biochemical Sfp PPTase activity, qHTS. Potency, µM, inactives show largest response in the series, negative = inhibition, most hits filed as inhibitors. 3.5% of 310,000 active. AID 1490;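 also: the enzyme is Sfp with the accession as filed and its product quenches rhodamine fluorescence; 0% = enzyme reaction without inhibitor and -100% = no enzyme wells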
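Buffer: 50 mM Hepes-Na pH 7.6, 10 mM MgCl2, 0.01% Nonidet P-40, 0.01% BSA. Enzyme 15 nM, pre-exposed to compound 15 min; substrates then added and fluorescence change tracked over 30 min.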
rTrxR1 inhibitor = inhibitors of rat thioredoxin reductase 1; O89049; recombinant rTrxR1, NADPH fluorescence consumption, selenite substrate; Potency, µM (highest dose often 114 µM), for the others: at the top dose activity change, negative = inhibition, usual class: inhibitors; 1% of 390,000 active; also: nearly all actives have a fitted effect of over 65% in size
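Rat TrxR1 (90 nM in the dispensed reagent) was pre-reduced with 400 uM NADPH for 5 min at room temperature, then incubated with compound for 15 min. After 400 uM selenite was added, NADPH fluorescence (Ex 340/Em 450 nm) was followed for 8 min.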
* = called active by the depositor; ? = inconclusive; · = not tested or not shown; [ ] = dose if it differs, or a comment. Calls follow the shape of the dose curve; as a rule, active = well fitted curve in the direction sought with a large enough effect; inconclusive = small, poorly fitted or top-dose-only effect, or another doubt; inactive = no such curve, though single readings can be large; an effect the other way counts as inactive or inconclusive. Unless noted, % is scaled to controls: 0 for no effect and ±100 for the full control effect; potency is read from the fitted curve at half-maximal effect.

SMILES	mIDH1 inhibitor	PLK1 PBD inh	VDR inhibitor	TrxR1 substrate	Sfp inh	rTrxR1 inhibitor
CCOC(=O)c1sc(N)nc1C(F)(F)F	8.3%	26.7µM*	-13.6%	6.2%	·	21.9%
Cc1ccc(-c2nnn(CC(=O)Nc3nnc(C(C)C)s3)n2)cc1	-7.6%	26.7µM*	-7.4%	9.9%	-3.0%	19.9%[57.1 µM]
CC(C)(C)c1ccc(C(=O)NC2(C(F)(F)F)NC(=O)N(CCc3ccccc3)C2=O)cc1 (configuration not stated)	-10.5%	·	-22.5%	-2.2%	·	32.8%
N=c1oc2ccc(Br)cc2cc1C(=O)NC1CCCCCC1	4.5%	-1.4%	7.0%	1.7%	1.0%	?
CC1CCN(S(=O)(=O)c2ccc3[nH]cc(C(=O)NCc4ccc(F)cc4)c(=O)c3c2)CC1	-8.3%	·	5.7%	-4.5%[57.1 µM]	·	17.1%[57.1 µM]
Cc1cccc2cc(CN(Cc3cccnc3)C(=S)NCCCN(C)C)c(=O)[nH]c12	-1.3%	9.47µM*	?	-0.7%[57.1 µM]	1.8%	-18.4%[57.1 µM]
COC(=O)N1CCC2(CCCN(C(=O)Nc3cccc(C#N)c3)C2)CC1	·	·	-3.4%	·	6.8%	·
Nc1cccc(Cl)c1N1CCOCC1	8.5%	26.7µM*	5.1%	-8.3%	14.7%	7.6%
CC(/C=C/C(=O)c1ccc(C)cc1)=C\c1ccccc1	6.1%	-3.6%	-3.1%	-2.2%	?	4.4%
C#CC[N+](C)(C)CCCCCCCCC	-1.9%	37.7µM*	-16.6%	4.2%	6.7%	10.2%
COc1ccc(S(=O)(=O)c2c(O)c3ccc(C(=O)Nc4ccc(F)cc4F)cc3[nH]c2=O)cc1	-2.5%	-20.3%	-3.8%	-3.7%	29.2%	3.6%
COCCN=C1Sc2nc3ccc(C)cc3cc2CN1Cc1ccco1	0.0%	-8.4%	-13.1%	0.8%[57.1 µM]	44.7µM*	2.2%[57.1 µM]
COC(=O)NC(=S)Nc1ccc(Oc2ccc(Cl)cc2Cl)c(Cl)c1	19.1%	2.99µM*	-0.2%	13.0%[57.1 µM]	0.9%	-9.7%
Cc1ccc(OCC(=O)N/N=C2/SCC(=O)N2Cc2ccccc2)cc1	1.1%	0.0%	0.3%	-11.0%	16.8%	-7.1%
O=[N+]([O-])c1c(Nc2ccc(O)cc2)cc(N2CCOCC2)c2nonc12	10.0%	-1.3%	-18.3%	-2.2%	-6.6%	1.8%
CCOc1[nH]c(/N=C/c2ccccc2)c(C#N)c1C#N	·	·	9.2%	-3.7%	·	-19.6%
COc1cc(CNC(=O)Nc2nnc([C@H]3C[C@H](O)[C@@H](CO)O3)s2)cc(OC)c1OC	·	-2.8%	·	·	·	·
C=CCOc1c(Br)cc(/C=C2\SC(=Nc3ccccc3)NC2=O)cc1OC	-6.1%	-3.8%	-1.6%	1.0%	28.2%	15.4%
NNC(=S)NCc1ccco1	1.6%	?	-5.0%	7.2%[57.1 µM]	39.8µM*	-4.8%[57.1 µM]
CCOC(=O)c1cc2sccc2n1CC(=O)N1CCCc2ccccc21	0.3%	0.3%	-1.0%	6.9%	-6.1%	23.4%
CN1C(=O)c2ccccc2C(C(=O)O)C1c1cccc(F)c1 (configuration not stated)	5.3%	29.9µM*	4.4%	11.9%[57.1 µM]	8.7%	-3.2%
CCOC(=O)c1c(C)[nH]c(N=Nc2ccc(C)cc2)c1C	1.4%	-5.4%	-0.1%	3.0%[57.1 µM]	20µM*	-34.0%[57.1 µM]
COC(=O)c1ccc(-n2cncn2)c([N+](=O)[O-])c1	1.1%	26.7µM*	8.7%	-4.7%[57.1 µM]	26.6%	13.5%[57.1 µM]
CC(=O)Nc1ccc(NC2=CC(=O)c3ccccc3C2=O)cc1	2.5%	-7.7%	6.1%	-7.1%	56.2µM*	-18.6%
COCCNC(=O)CCC1CCN(Cc2ccc(-c3ccccc3)cc2)CC1	-12.5%	1.3%	8.4%	2.4%	1.3%	8.9%
SMILES	mIDH1 inhibitor	PLK1 PBD inh	VDR inhibitor	TrxR1 substrate	Sfp inh	rTrxR1 inhibitor
CCOc1ccc(NC(=O)c2ccc3c(c2)CCN3S(=O)(=O)c2ccc(Cl)cc2)cc1	-12.5%	·	11.8%	-3.3%	·	17.3%
CC1C(C#N)=C(SCC(N)=O)NC2=C1C(=O)CC(C)(C)C2 (configuration not stated)	4.8%	26.7µM*	?	23.1%	-17.7%	4.7%[57.1 µM]
CCNC(=S)NN=C1CCC(C(C)(C)C)CC1 (configuration not stated)	-1.0%	0.4%	-15.6%	-3.0%	50.1µM*	-14.1%
CC1CCC(NC(=O)COC(=O)CSc2ccc(C(N)=O)cc2[N+](=O)[O-])CC1 (configuration not stated)	4.5%	-28.0%	-1.8%	1.2%[57.1 µM]	·	0.2%[57.1 µM]
N#CC1=C(N)SC(N)=C(C#N)C1c1ccnc2ccccc12	-5.8%	?	-18.0%	1.9%	15.8µM*	31.6µM*
NCCc1nnc(SCC(=O)c2ccc(Cl)cc2)o1	2.6%	7.3%	-24.6%	0.3%[57.1 µM]	56.2µM*	-1.0%[57.1 µM]
CNCCNC[C@H](Cc1cccc2ccccc12)NCCc1ccccc1	2.6%	-0.3%	6.8%	4.4%	·	-15.5%
Cc1cccc(C)c1NC(=O)CSc1nnc(-c2ccco2)c(-c2ccco2)n1	1.0%	18.9µM*	?	3.8%	11.2µM*	3.16µM*
Cc1[nH]c(=O)n(C(C)C)c(=O)c1Br	-4.5%	-12.5%	37.5%	-11.9%	·	-24.0%
COc1ccc(N=CC2=C(O)CC(c3ccccc3)CC2=O)c(OC)c1 (configuration not stated)	-2.8%	21.2µM*	?	5.8%	-4.6%	23.3%
C=CCn1c(SCC(=O)N2c3ccccc3Sc3ccccc32)nnc1-c1ccco1	8.7%	-4.3%	13.0%	5.5%[57.1 µM]	-16.2%	-2.9%[57.1 µM]
COCCNC(=O)C1CCCN(Cc2ccccc2-c2ccccc2)CC1 (configuration not stated)	·	-3.1%	·	·	·	·
CC(=O)NS(=O)(=O)c1cccnc1Nc1ccc(Cl)c(Cl)c1	4.5%	9.47µM*	-16.8%	-10.6%	1.1%	-2.7%[57.1 µM]
CCOc1ccccc1N(CC(=O)NC1CCCCC1)S(=O)(=O)c1ccc(C)cc1	4.4%	5.4%	12.9%	-7.2%	4.7%	-5.1%
COc1ccc(C(=O)CN2CCN(S(=O)(=O)c3cccc([N+](=O)[O-])c3)CC2)cc1OC	-7.1%	-9.5%	-5.2%	-9.6%	35.5µM*	-18.7%
CC(CCc1ccccc1)NC(=O)CN1CCN(c2ccc(O)cc2)CC1 (configuration not stated)	8.8%	-2.9%	3.0%	-1.1%	10µM*	10.4%[57.1 µM]
CCc1ccc(-c2ccc3nnc(SCC(=O)Nc4cccc(C(C)=O)c4)n3n2)cc1	-20.8%	·	4.4%	-3.2%[57.1 µM]	·	16.5%[57.1 µM]
CC1=CC(C)(C)Nc2ccc(C)cc21	-2.7%	-0.8%	15.4%	35.8%	44.7µM*	18.6%
COc1ccc(NC(=O)c2c(NC(=O)COc3ccccc3)sc3c2CCCCC3)cc1	?	·	-19.7%	0.8%	·	26.1%
COc1c(Cl)cc(C(=O)O)cc1Cl	2.0%	9.5%	-14.3%	3.0%	·	-1.1%
CC(C)NC(=O)c1cc2n(n1)C(C(F)(F)F)CC(c1ccco1)N2 (configuration not stated)	-0.9%	-7.8%	-13.7%	0.0%[57.1 µM]	10.0%	-10.0%
